Potency and affinity values are given separately.
Assays:
Klebsiella pneumoniae = conditions: Concentration 32 ug.mL-1; ASSAY_TEST Inhibition of Bacterial Growth; detection method Absorption (OD600); MEDIA CAMHB; plate type 384well; NBS; CORNING #3640; time 18 hr
Candida albicans = conditions: 32 ug/mL
Cryptococcus neoformans = conditions: Concentration 32 ug.mL-1; ASSAY_TEST Inhibition of Fungal Growth; detection method Resazurin; Absorption (OD600-OD570); plate type 384well; NBS; CORNING #3640

Structure (SMILES)	Inhibition (Klebsiella pneumoniae) [%]	Inhibition (Candida albicans) [%]	Inhibition (Cryptococcus neoformans) [%]
CCc1ccc(Nc2nc(N)c(-c3nc4ccccc4c(=O)n3-c3ccc(Cl)cc3)s2)cc1	12.28	0.52	-34.77
Fc1cc(Cn2c(-c3cscn3)nc3c(Cl)cccc32)cc(C(F)(F)F)c1	-0.75	3.24	-8.45
N#Cc1ccccc1-c1ccc(Cn2c(-c3cscn3)nc3ccc(Cl)cc32)cc1	6.08	1.5	-28.09
Cn1c(-c2cscn2)nc2c(Cl)cccc21	-3.44	4.84	-43.05
N=C(Nc1ccccc1Cl)c1cscn1	17.83	2.14	-8.23
N#Cc1ccccc1-c1ccc(Cn2c(-c3cscn3)nc3ccccc32)cc1	13.6	1.96	-25.26
CCc1ccc(-n2c(-c3sc(Nc4ccccc4)nc3N)nc3ccccc3c2=O)cc1	-7.9	0.25	-54.61
N#Cc1ccc(Cn2c(-c3cscn3)nc3c(Cl)cccc32)cc1	-10.25	4.47	-42.41
O=[N+]([O-])c1ccc(Cn2c(-c3cscn3)nc3ccccc32)cc1	13.21	3.4	-41.75
Clc1cccc2[nH]c(-c3cscn3)nc12	5.98	15	-19.67
CC(C)c1ccc(Cn2c(-c3cscn3)nc3c(Cl)cccc32)cc1	2.02	2.25	-5.86
N#Cc1ccccc1-c1ccc(Cn2c(-c3cscn3)nc3c(Cl)cccc32)cc1	-3.22	5.26	-8.16
Clc1cccc2c1nc(-c1cscn1)n2Cc1ccccc1	10.03	5.46	-32.31
Nc1nc(Nc2ccccc2)sc1-c1nc2ccccc2c(=O)n1-c1ccccc1	11.02	6.03	-28.85
CCc1ccc(Nc2nc(N)c(-c3nc4ccccc4c(=O)n3-c3ccc(CC)cc3)s2)cc1	12.46	3.1	-48.5
CCc1ccc(Nc2nc(N)c(-c3nc4ccccc4c(=O)n3-c3ccccc3)s2)cc1	10.03	6	-53.41
Nc1nc(Nc2ccccc2)sc1-c1nc2ccccc2c(=O)n1-c1ccc(Cl)cc1	-25.33	3.54	-43.66
Clc1ccc2c(c1)nc(-c1cscn1)n2Cc1ccccc1	12.29	1.89	-24.56
Cn1c(-c2cscn2)nc2cc(Cl)ccc21	8.32	0.35	-39.47
N=C(Nc1ccccc1)c1cscn1	-2.19	6.13	4.1
Clc1ccc2nc(-c3cscn3)n(Cc3ccccc3)c2c1	10.47	0.38	-41.97
N#Cc1ccccc1-c1ccc(Cn2c(-c3cscn3)nc3cc(Cl)ccc32)cc1	8	-1.51	-36.18
Nc1nc(Nc2ccc(Cl)cc2)sc1-c1nc2ccccc2c(=O)n1-c1ccccc1	6.62	3.78	-54.18
